Usually inhibition stands for the relative decrease from the control value, in per cent.

Among the data in PubChem BioAssay AID2315 (National Center for Advancing Translational Sciences (NCATS), 2010) are inhibition values, retold here.

Molecules are shown by their SMILES. Out of some 290,000 compounds screened, about 27,000 (9.3%) were called active. Only a selection was taken, and actives are over-represented in it overall. A number with no mark means an inactive call. Cut-off read from the data, not from the text of the source: active = inhibition mostly above about 28% (no sharp cut-off); inactive = mostly below about 43%.

This assay is described as follows: A qHTS for Small Molecule Inhibitors of Shiga Toxin. Note: 0% is about no effect. The conditions noted are these: Vero cells, Shiga toxin protein synthesis inhibition reporter; at 38.7 µM, stronger effect = higher value.
Regarding `Cc1[nH]c2c(C(=O)N3CCCC(CCC(=O)NCc4ccccc4F)C3)cccc2c1C` (stereo unspecified), the inhibition was 16.4%. With `COc1ccc(-c2cn3ccc(C)cc3n2)cc1`, the inhibition was -17.1%. For the molecule `Cc1nc(-c2ccccc2)sc1-c1nnc(C2CC2)o1`, the inhibition was 87.2% (active). The figure for `CCc1c(C)nc(SCC(=O)NC2CCCC2)[nH]c1=O` is -6.89%.

Turning to `CCn1c(C)cc(=O)cc1-c1ccc(Cl)cc1`, the inhibition was -5.82%. On to `Cc1cc2ccccn2c1C(=O)c1cccc(F)c1`, for which the inhibition was 21%.

For the molecule `COc1ccc(S(=O)(=O)N2CCN(C(=O)N(C)C)C2C)cc1` (stereo unspecified), the inhibition is -15.4%. Take `CCCNC(=S)N1CCC(NC(=O)c2ccc(OC)cc2)CC1`: the inhibition was 10.3%.

With `CCc1ccc(NC(=O)CN2C(=O)CSC2=O)cc1`, the inhibition is 53.9% (active). Consider `COc1ccc(-n2ncc3c2CC(C)(C)CC3NC(=O)CCc2c(C)noc2C)cc1` (stereo unspecified), for which the inhibition was 27.2%. For the molecule `O=C(Cc1cccs1)Nc1ccc([N+](=O)[O-])cc1`, the inhibition was -6.19%. Regarding `O=C(CSc1nc2ccccc2c(=O)[nH]1)Nc1nc(-c2ccc(Br)cc2)cs1`, the inhibition is -26.5%. For `CCCC(=O)Nc1nc2ccc(NC(=O)c3c(F)c(F)c(OC)c(F)c3F)cc2s1`, the inhibition was -15.8%. As to `Cc1cc(N)n2nc(-c3ccc(C(C)(C)C)cc3)cc2n1`, the inhibition is 88.7% (active).

Take `COC(=O)c1cc(NC2c3ccccc3C(=O)N2c2ccc(Cl)cn2)cc(C(=O)OC)c1` (stereo unspecified): the inhibition was 27.1%. The result for `CCNC(=O)c1cnn(-c2ccccc2)c1-c1ccccc1` reads -0.867%. The result for `Cn1sc(NC(=O)c2ccccc2)nc1=O` reads 33.6%; that for `O=C(CSc1nc2ccccc2[nH]1)c1cccs1`, 119% (active).

As to `Cc1ccc(S(=O)(=O)N2CCN(C(=O)CSc3cc(C)ccc3C)CC2)c(C)c1`, the inhibition was -13%.

Turning to `COc1ccc(C)cc1NC(=O)CN(C)S(=O)(=O)c1ccc2c(c1)n(C)c(=O)c(=O)n2C`, the inhibition is 3.45%. Consider `CCc1ccc(NC(=O)CN2CCC(C(=O)c3ccc(OC)cc3)CC2)cc1`, for which the inhibition is -10.2%. The figure for `COc1ccc(/C(N)=N/OC(=O)CCCc2ccccc2)cc1` is 89.8% (active); for `COc1cc(/C=N/NC(=O)Cc2ccccc2)cc(OC)c1OC` it is -8.46%. Turning to `CCc1ccccc1NC(=O)c1ccc2snnc2c1`, the inhibition was -5.07%. With `NC(=O)C1CCN(C(=O)c2ccc3c(=O)n(Cc4cccc(Br)c4)c(=S)[nH]c3c2)CC1`, the inhibition is 0.712%. Consider `Cc1nn(CCCC(=O)NCc2ccccc2Cl)c(=O)c2nccn12`, for which the inhibition was -3.9%. The result for `Cn1c(/C(C#N)=C2/CCCCCN2)nc2ccccc21` reads 9.28%; that for `CC(=O)Oc1ccc2c(=O)oc(-c3ccc([N+](=O)[O-])cc3)nc2c1`, -6.54%. Consider `Cc1ccccc1OCC(=O)Nc1nnc(S(=O)(=O)N2CCCC2)s1`, for which the inhibition is -10.5%.

Regarding `Cc1ccccc1-n1cc(CNC(=O)C2CCC(=O)N(C3CC3)C2)cn1` (stereo unspecified), the inhibition is 21.3%. Turning to `CCCCOC(=O)Nc1nnc(CC(=O)NCc2ccccc2)s1`, the inhibition is -13.9%. Regarding `COc1cccc(NC(=O)CS(=O)(=O)c2cn(CC(=O)N3CCOCC3)c3ccccc23)c1`, the inhibition was -10.3%.

In the case of `O=C1c2ccccc2C(=O)C1c1ccccc1F`, the inhibition was -16.3%.

Regarding `COc1ccccc1NC(=O)CSc1nc2sc3c(c2c(=O)n1-c1ccccc1)CCN(C)C3`, the inhibition was 35.8% (active). For `C/C(N)=C(/C#N)C(=O)COC(=O)c1cc(-c2ccccc2)nc2ccc(Br)cc12`, the inhibition is -3.47%. The figure for `CC1CN(C(=S)Nc2ccc(S(N)(=O)=O)cc2)CC(C)O1` (stereo unspecified) is -8.32%; for `CC(NC(=O)COc1cccnc1[N+](=O)[O-])c1ccc(Cl)cc1Cl` (stereo unspecified) it is -9.36%. For `Cc1ccc(OCC(=O)Nc2ccc(C(=O)O)cc2NC(=O)COc2ccc(C)c(C)c2)cc1C`, the inhibition was -6.8%. Take `COc1cc(OC)c(C(=O)Nc2ccccc2-c2ccccc2)cc1OC`: the inhibition is -5.65%. For `Cc1c(CN2CC[C@@H](N3CCN(c4ccccn4)CC3)[C@H](O)C2)[nH]c2ccc(F)cc12`, the inhibition was -5.39%.

Regarding `COc1cc(OC)cc(C(=O)OCC(=O)Nc2sccc2C(N)=O)c1`, the inhibition was -3.26%. The figure for `Cc1ccc(NN=C2C(=O)OC(C)(C)OC2=O)c(C)c1` is 93.9% (active); for `CCc1nnc(NC(=O)c2cccc(S(=O)(=O)N(C)c3ccc(OC)cc3)c2)s1` it is -10.6%; for `C[C@H](C(=O)CC(=O)OC(C)(C)C)[C@H](O)c1ccc(C(F)(F)F)cc1` it is 1.74%. Consider `CC1Sc2ccc(S(=O)(=O)CCC(=O)NCc3ccccc3Cl)cc2NC1=O` (stereo unspecified), for which the inhibition is 11.4%. As to `CN1CCN(/N=C/c2ccc(C#N)cc2)CC1`, the inhibition was 81.4%. On to `CC(C)n1c(=O)c(C=Nc2ccc(Br)cc2)c(O)n(Cc2ccco2)c1=O`, for which the inhibition was -2%. Consider `COc1ccc(Nc2ncnc3ccc(Br)cc23)c(OC)c1`, for which the inhibition is 57.7% (active). Take `COC(=O)c1ccc2c(C(C)(C)O)c(C(C)(C)O)[nH]c2c1`: the inhibition is 25.7% (active).

Regarding `COc1ccc(C(C)C)cc1S(=O)(=O)Nc1ncn[nH]1`, the inhibition is -1.36%. As for `CCNC(=O)CC1C(=O)N(c2ccc(OC)cc2)C(=O)N1CCOC` (stereo unspecified), the inhibition was -7.39%. `CCC(C)c1ccc(NC(=S)N2CCCC2)cc1` (stereo unspecified): the inhibition is 68% (active). The figure for `CN(C(=O)CN1C(=O)CCSc2ccc(S(=O)(=O)N3CCCC3)cc21)c1ccccc1` is -7.94%; for `Cc1cccn2c(=O)c(/C=C(\C#N)C(N)=O)c(N3CCCCCC3)nc12` it is -3.79%; for `CN(CC(=O)Nc1c(Cl)cccc1Cl)C(=O)c1ccncc1` it is -30.3%. Regarding `c1ccc(-n2ncc(-c3nn[nH]n3)n2)cc1`, the inhibition was -22.5%. As for `CS(=O)(=O)C1=NN2C(=N)/C(=C\c3ccc(OCCOc4ccccc4)cc3)C(=O)N=C2S1`, the inhibition is 13.4%. In the case of `COC(=O)CSc1nc(C)c2ccc(OC)cc2n1`, the inhibition is 44.6% (active). In the case of `O=S(=O)(Nc1ccc(Oc2ncccn2)c(Cl)c1)c1ccc(F)cc1`, the inhibition was -3.73%. As to `O=C(Nc1ccc2c(c1)OCO2)c1sc2cc(Cl)ccc2c1Cl`, the inhibition is -13.4%. The result for `Cc1ccc(N2CCN(c3ccc([N+](=O)[O-])cn3)CC2)c(C)c1` reads -5.14%; that for `CCOc1ccc(OCc2ccc(C(=O)Nc3cccc(C)n3)o2)cc1`, 42% (active); that for `CCOC(=O)N/N=C/c1cn(Cc2ccccc2Cl)c2ccccc12`, 20.2%.

Regarding `CCC1CCCCN1C(=O)CSc1nc(C)cc(C)n1` (stereo unspecified), the inhibition is -8.51%.

In the case of `Cc1ccc2cccc(OCCCOc3ccccc3CO)c2n1`, the inhibition is 25.2%. The figure for `COc1ccccc1OCCCC(=O)Nc1ccc2c(c1)OCCO2` is 20.5%; for `O=C(OCC(=O)N1CCN(C(=O)c2ccco2)CC1)c1cccc(O)c1` it is 18.4%; for `O=C(Nc1c2c(nn1-c1ccccc1)CS(=O)(=O)C2)C1CCCC1` it is -3.43%. Turning to `CCC1=Nc2cc(C(=O)NCCN3CCCC3)ccc2Sc2ccc(C)cc21`, the inhibition is -6.55%.

In the case of `Cc1ccc(C)c(S(=O)(=O)N2CCCOC2CNC(=O)C(=O)NC2CCCCC2)c1` (stereo unspecified), the inhibition was 20.6%.

Turning to `COc1ccc(-c2nn(-c3ccccc3)cc2/C=N/Nc2ccccn2)cc1OC`, the inhibition was 24.4% (active).

Regarding `CCn1c(/C=N/NC(=O)c2ccc(OC)cc2)nc2ccccc21`, the inhibition is 15%.

Take `O=C(c1c(F)cccc1F)N1CCN(S(=O)(=O)c2ccc3c(c2)OCCO3)CC1`: the inhibition is 2.06%. As for `C/C(=N\NC(=S)Nc1ccc(C)cc1)c1cc2ccccc2o1`, the inhibition was 30.5%. `CCOC(=O)c1cn(CC(=O)Nc2ccc(C(C)C)cc2)nn1`: the inhibition is -16.4%.

On to `COc1cc(/C=N\Nc2nc(-c3cccs3)c(NC(C)=O)s2)ccc1O`, for which the inhibition was 34%.

As to `Cc1cc(S(=O)(=O)c2cc3ccc(O)c(C)c3oc2=O)ccc1F`, the inhibition is 23.1%. For the molecule `COc1cc(CC(=O)NCc2cccs2)cc(OC)c1OC`, the inhibition was -11.7%. Consider `COc1ccc(C(=O)Nc2nc(-c3ccc(S(=O)(=O)N4CCOCC4)cc3)cs2)cc1`, for which the inhibition is -8.19%. For `Cc1cc(-n2cnc(-c3cn(C)nc3C)n2)no1`, the inhibition is 52.5% (active).

Take `CCc1cccc(NC(=S)N(CCN(C)C)C2CCN(C(C)C)CC2)c1`: the inhibition is -1.09%. In the case of `CCc1cc2c(=O)c(-c3ccc(F)cc3)c(C(F)(F)F)oc2cc1OCC(=O)O`, the inhibition was 5.27%. The result for `CCOc1c(CNCc2ccc(C(=O)O)cc2)cccc1OC` reads 11.6%; that for `Cc1ccc2c(cnn2C(=O)CCC(=O)NC2CCCC2)c1`, 1.95%. Consider `O=C(NCCCn1ccnc1)c1cc2c(s1)CCCC2`, for which the inhibition was -5.02%. Regarding `Cc1cc(C)c2nc3nc(C)cc(C)c3c(N)c2c1`, the inhibition is 32.6% (active). Regarding `Oc1ccc(N=Cc2c(O)ccc3ccccc23)cc1`, the inhibition is 18.7%.

For the molecule `COc1ccc(NS(=O)(=O)c2cc(NC(=O)C3CCCCC3)ccc2N2CCOCC2)cc1`, the inhibition is -4.94%.

Turning to `CN(C)CCN=c1cc(-c2ccccc2)oc2ccc(Cl)cc12`, the inhibition was 129% (active). The result for `CCCCOC(=O)c1[nH]c(C)c(C(=O)OC)c1C` reads 94.4% (active); that for `CCC(=O)c1c[nH]c(C(=O)NCC2CCCO2)c1` (stereo unspecified), -5.73%. Take `Cc1noc(C)c1-c1ccc2ncnc(NC(C)c3ccco3)c2c1` (stereo unspecified): the inhibition was 30.2%. For `Nc1c(Cl)cc(-c2csc(N3CCCC3c3nc4cc(Cl)c(Cl)cc4n3CCOCCO)n2)cc1Cl` (stereo unspecified), the inhibition is -18%. As for `COc1cccc(N(CC(=O)Nc2cccc(N(C)S(C)(=O)=O)c2)S(C)(=O)=O)c1`, the inhibition is -9.96%. As to `CCc1ccc(/C=N/NC(=O)c2nnn(-c3nonc3N)c2CN2CCc3ccccc32)cc1`, the inhibition is -4.83%.

Turning to `COc1ccc(/C=C2\N=C3CCCN3C2=O)cc1`, the inhibition was 84.4% (active).

Turning to `CC(=C/c1ccccc1)/C=N/NC(=O)c1cc(C)oc1C`, the inhibition is 0%. The result for `CCOc1ccc2nc(N(CCN(C)C)C(=O)c3ccc4ccccc4c3)sc2c1` reads 25.9%; that for `COc1ccc(C(=O)Nc2ccccc2C(=O)NCc2ccco2)cc1`, 55.1% (active); that for `COc1cc(C(C(=O)NC2CCCC2)N(Cc2ccccc2)C(=O)c2snc(C(N)=O)c2N)ccc1O` (stereo unspecified), -1.22%.

Turning to `COc1cccc(Nc2nc(N)c([N+](=O)[O-])c(NCc3ccco3)n2)c1`, the inhibition is 45.8%.
